{
  "source": "PubChem BioAssay (NCI)",
  "note": "The panel holds about 83,000 compounds, 20% with a hit somewhere; the sample as a whole holds those more often.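 Interpretation: 100, growth as untreated; towards 0, rising growth inhibition; 0, no net growth; 0 to -100, cell death. Compounds scoring below 10 were considered active.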 Calls of active or inactive are those of the source.",
  "data": [
    {"tested_on": "PC-3 prostate", "assay": "NCI-60 one-dose screen, 48 h (100 = growth as untreated, 0 = no growth, -100 = all killed)", "settings": "10 µM unless noted", "method": "Growth inhibition of the PC-3 human tumor cell line is measured as a screen for anti-cancer activity. Cells are grown in 96 well plates and exposed to the test compound for 48 hours. Compounds are tested at a single concentration, which is 10^-5 M for most compounds. The reported endpoint is percent growth (GI% or GIPRCNT), where numbers from 0 - 100% represent growth inhibition, and numbers from -100% - 0 represent cell death. For example, a value of 40 represents 60% growth inhibition. A value of 0 means no net growth occurred over the course of the experiment. A value of -40 indicates 40% of cells at the beginning of the experiment died by the end of the experiment. A value of -100 means all cells are dead at the end of the experiment.\nNCI-60 Human Tumor Cell Lines Screen was performed using the standard one-dose NCI protocol, which is described in more detail at https://dtp.cancer.gov/discovery_development/nci-60/default.htm.\nCompounds with GIPRCNT values below 10 were considered active. Activity score was based on GIPRCNT using the following formula: […]\nScore is 0 for GIPRCNT values of 100 or above, 50 for GIPRCNT values of 0, and 100 for GIPRCNT values of -100.", "values": [
      {"smiles": "COc1cccc(-c2cnco2)c1OCc1c(C)c(COc2c(OC)cccc2-c2cnco2)c(C)c(COc2c(OC)cccc2-c2cnco2)c1C", "growth": "71.3% (inactive)"},
      {"smiles": "COc1ccc(C2CC(c3cnccn3)=NN2)cc1OC", "note": "(stereo not given)", "growth": "92% (inactive)"},
      {"smiles": "Cc1c(C(=O)O)nnn1-c1nccs1", "growth": "89.4% (inactive)"},
      {"smiles": "CN(C)CCOC(=O)Nc1ccc(Cl)cc1", "growth": "65.4% (inactive)"},
      {"smiles": "Cc1nn(-c2ccccc2)c2c1C(c1ccc([N+](=O)[O-])cc1)C(C#N)=C(N)O2", "note": "(stereo not given)", "growth": "102% (inactive)"},
      {"smiles": "CCOC(=O)c1c(C)nc2c(c1N)/C(=C/c1ccc(OC)cc1)C(=O)N2Cc1ccc(F)cc1", "growth": "-52.5% (active)"},
      {"smiles": "COc1ccc(-c2cn(-c3cccc(C(=O)/C=C/c4cc(OC)c(OC)c(OC)c4)c3)c(=O)[nH]2)cc1", "growth": "20.6% (inactive)"},
      {"smiles": "COC(=O)CNC(=O)C(=O)c1c(O)c(O)c(C(C)C)c2cc(C)c(-c3c(C)cc4c(C(C)C)c(O)c(O)c(C(=O)C(=O)NCC(=O)OC)c4c3O)c(O)c12", "growth": "18.7% (inactive)"},
      {"smiles": "CN(C)c1ccc(/C=N/NC(=O)COc2cc(=O)n(C)c3ccccc23)cc1", "growth": "101% (inactive)"},
      {"smiles": "COc1ccc2c(c1)/C(=C\\c1sc(=S)[nH]c1O)C(C(=O)O)=N2", "growth": "99.4% (inactive)"},
      {"smiles": "CCCCCCCCc1cc[n+](CC(=O)c2ccc(Br)cc2)cc1", "growth": "10.2% (inactive)"},
      {"smiles": "CCC(C)NCc1ccccc1", "note": "(stereo not given)", "growth": "78.1% (inactive)"},
      {"smiles": "C=C1c2c(C)nn(-c3ccc(O)cc3)c2N(C)C23C[C@@H]1C1(C)c4c(C)nn(-c5ccc(O)cc5)c4N(C)C(C)(C[C@H]12)C3", "note": "(stereo not given in full)", "growth": "12.8% (inactive)"},
      {"smiles": "CCOC(=O)Cc1csc2nc(-c3ccccc3)nn12", "growth": "101% (inactive)"},
      {"smiles": "NS(=O)(=O)Oc1ccc(NC(=O)C23CC4CC(CC(C4)C2)C3)cc1Cl", "growth": "94.5% (inactive)"},
      {"smiles": "Cl.Fc1c[c-]c(-c2ccccn2)c(F)c1.[Pt].c1ccc([PH+](c2ccccc2)c2ccccc2[PH+](c2ccccc2)c2ccccc2)cc1", "growth": "-86.6% (active)"},
      {"smiles": "Cc1cc(C)on1", "growth": "89.9% (inactive)"},
      {"smiles": "N#Cc1cnn2c(-c3ccc(Cl)cc3)nc(NC3CC3)nc12", "growth": "95% (inactive)"},
      {"smiles": "COc1ccc(O)c(-c2cc(-c3ccccc3)c(C#N)c(=O)[nH]2)c1", "growth": "78.3% (inactive)"},
      {"smiles": "CCCCOc1nc2ccc(Cl)cc2cc1/C=C/C(=O)/C=C1/CC(c2cc3cc(Cl)ccc3nc2OCCCC)Nc2ccccc2N1", "note": "(stereo not given)", "growth": "91.6% (inactive)"},
      {"smiles": "c1ccc([P+](CCCc2n(Cc3ccc4ccccc4c3)c3ccccc3[n+]2Cc2ccc3ccccc3c2)(c2ccccc2)c2ccccc2)cc1", "growth": "67.5% (inactive)"},
      {"smiles": "COc1ccc(/C(C)=C(\\c2ccc(Cl)cc2)c2ccc(OCCN3CCCCC3)cc2)cc1F", "growth": "28% (inactive)"},
      {"smiles": "O=C(NCCOCCOCCOCCNC(=O)c1cc2c(o1)C(=O)c1ccccc1C2=O)NC12CC3CC(CC(C3)C1)C2", "growth": "12.1% (inactive)"},
      {"smiles": "O=c1oc2ccc(Cl)cc2cc1-c1cs/c(=N/N=C\\c2ccc(Cl)cc2)n1/N=C/c1ccc(Cl)cc1", "growth": "99.4% (inactive)"},
      {"smiles": "CCOC(=O)N1CCc2c(sc3c2C(=O)N[C@H](c2ccc(OC)cc2)N3)C1", "growth": "89.1% (inactive)"},
      {"smiles": "CNC=O", "growth": "98.1% (inactive)"},
      {"smiles": "CC1(C)CC(=O)c2c(ccc(C(=O)C[C@H](N)CO)c2N)O1", "growth": "45.3% (inactive)"},
      {"smiles": "O=C1CSC(c2ccccc2)N1c1ccccc1", "note": "(stereo not given)", "growth": "91.4% (inactive)"},
      {"smiles": "CN(C)CCn1cc(-c2ccc3c(Nc4ccc(CC(=O)Nc5cccc(F)c5)cc4)ncnc3c2)cn1", "growth": "-25.2% [30 µM] (active)"},
      {"smiles": "CC[C@@H](C[C@H](CCO)c1ccccc1)c1cc2ccccc2o1", "growth": "78.8% (inactive)"},
      {"smiles": "CCN(CC)CC(O)CNc1c2ccc(Cl)cc2nc2ccc(OC)cc12", "note": "(stereo not given)", "growth": "16.6% (inactive)"},
      {"smiles": "COc1cc(-c2ncn(/C=C\\c3nnco3)n2)cc(C(F)(F)F)c1", "growth": "33.6% (inactive)"},
      {"smiles": "CCOc1ccc(-c2nc3ccc(-c4nc5ccc(N6CCN(C)CC6)cc5[nH]4)cc3[nH]2)cc1OCC", "growth": "17.2% (inactive)"},
      {"smiles": "Cl.Fc1c[c-]c(-c2ccccn2)c(F)c1.[Pt].c1ccc([PH+](C[PH+](c2ccccc2)c2ccccc2)c2ccccc2)cc1", "growth": "-57.7% (active)"},
      {"smiles": "COc1cc2c(cc1OC)-c1ccc3cc4c(cc3c1N(CCN1CCCC1)C2)OCO4", "growth": "2.3% (active)"},
      {"smiles": "COc1ccc(-n2nnc(C(=O)NCCc3c[nH]c4ccc(F)cc34)c2C)cc1", "growth": "87.4% (inactive)"},
      {"smiles": "N#Cc1c(N)nc2c(nnn2-c2cccc(C(F)(F)F)c2)c1N", "growth": "86.8% (inactive)"},
      {"smiles": "CCN(CCO)CC(=O)c1cc(Cl)cc(Cl)c1Cl", "growth": "84% (inactive)"},
      {"smiles": "CC(=O)c1sc(-c2ccccc2)cc1N", "growth": "90.8% (inactive)"},
      {"smiles": "Cc1cc(NS(=O)(=O)c2ccccc2)c(OS(=O)(=O)c2ccccc2)cc1C", "growth": "89.7% (inactive)"}
    ]}
  ]
}
